Measured values: ChEMBL document CHEMBL4513146, “CO-ADD screening of Karazin Kharkiv National University (Ukraine) compounds”
Measured potencies and affinities stand elsewhere.

Tested on: Staphylococcus aureus
Settings: Concentration 32 ug.mL-1;; ASSAY_TEST Inhibition of Bacterial Growth; detection method Absorption (OD600); MEDIA CAMHB; plate type 384well; NBS; CORNING #3640; time 18 hr

SMILES | Inhibition
Cc1ccc(NC(=O)Cn2nc3c(N4CCOCC4)nc4ccccc4n3c2=O)cc1C | 6.57%
Cc1ccc(C)c(CN(c2ccc(F)c(F)c2)S(=O)(=O)c2cccn3cnnc23)c1 | 5.14%
CCCn1c(=O)c2sccc2n2c(=O)n(Cc3ccc(Cl)cc3)nc12 | 1.51%
Cc1cc2nn(CC(=O)Nc3ccc(F)cc3Cl)c(=O)n2c(Nc2ccc(F)cc2)n1 | 4.61%
Cc1ccc(-c2cc3c4nn(CC(=O)Nc5ccccc5C)c(=O)n4ccn3n2)cc1C | 5.58%
Cc1ccc(-c2cc3c4nnc(SCC(=O)Nc5ccccc5Br)n4ccn3n2)cc1 | 1.85%
Cn1c(=O)c2ccc(C(=O)NC3CCCCC3)cc2n2c(=O)n(CC#N)nc12 | 10.61%
Cc1ccc(Sc2nccn3c(=O)n(CC(=O)Nc4ccccc4Br)nc23)c(C)c1 | -0.81%
O=C(CCc1nnc2c(N3CCCCC3)nc3ccccc3n12)NCc1ccc(Br)cc1 | 2.96%
Cc1ccc(NC(=O)CSc2nnc3n(CC4CCCO4)c(=O)c4sccc4n23)cc1F (stereo not drawn) | 4.36%
O=c1c2sccc2n2c(=O)n(Cc3ccccc3Cl)nc2n1CCc1ccccc1 | 10.44%
COc1cccc(NC(=O)Cn2nc3c4cc(-c5ccc(Cl)cc5)nn4ccn3c2=O)c1 | 4.83%
O=c1c2nnc(SCc3ccccc3F)n2ccn1-c1ccc(F)cc1 | 19.41%
COc1cccc(CN(c2ccccc2)S(=O)(=O)c2ccc3nncn3c2)c1 | 6.2%
Cc1cccc(NC(=O)Cn2nc3c(SCc4ccc(Cl)cc4)nccn3c2=O)c1C | 13.84%
Cc1cc2nn(CC(=O)Nc3ccc4c(c3)OCCO4)c(=O)n2c(Nc2ccccc2C)n1 | 9.51%
O=C(CSc1nnc2c(=O)n(-c3ccccc3)ccn12)NCc1ccc(Cl)cc1 | 9.66%
Cc1cccc(C)c1NC(=O)Cn1nc2c3cc(-c4ccc(Cl)cc4)nn3ccn2c1=O | -1.34%
CCc1ccccc1NC(=O)Cn1nc2cc(C)nc(Nc3ccc(F)cc3)n2c1=O | 8.34%
CCC(C)NC(=O)Cn1nc2n(CC(C)C)c(=O)c3ccc(C(=O)NC4CCCCC4)cc3n2c1=O (stereo not drawn) | 7.36%

SMILES | Inhibition
COc1ccc(-c2cc3c4nn(CC(=O)Nc5ccccc5Cl)c(=O)n4ccn3n2)cc1 | -2.84%
CCc1ccc(N(Cc2ccc(OC)cc2)S(=O)(=O)c2cccn3c(C)nnc23)cc1 | 5.17%
Cc1ccc(-c2ccc3nn(CC(=O)Nc4ccc(Br)cc4)c(=O)n3n2)cc1C | 15.41%
Cc1cccc(C)c1NC(=O)CSc1nnc2c3cc(-c4ccc(F)cc4)nn3ccn12 | -13.2%
COc1ccc(CNC(=O)Cn2nc3c(Sc4ccc(C)cc4C)nccn3c2=O)cc1 | 6.57%
CCCCOc1ccc(-c2cc3c4nnc(SCC(=O)Nc5ccc(OC)cc5)n4ccn3n2)cc1 | -5.31%
O=C(Cn1nc2c(Sc3cccc(F)c3)nccn2c1=O)Nc1ccc(F)c(Cl)c1 | -0.79%
COc1ccc(NC(=O)Cn2nc3c(Sc4ccccc4)nccn3c2=O)c(OC)c1 | -11.13%
Cc1ccccc1Oc1nc2ccccc2n2c(=O)n(CC(=O)NCc3ccc4c(c3)OCO4)nc12 | 13.3%
Cc1ccc(NC(=O)Cn2nc3ccc(SCc4ccc(Cl)cc4)nn3c2=O)cc1C | 4.09%
COc1cccc(NC(=O)Cn2nc3c(Oc4cccc(OC)c4)nccn3c2=O)c1 | -17.16%
COc1cccc(-n2ccn3c(SCC(=O)N4CCN(c5ccccc5F)CC4)nnc3c2=O)c1 | 12.37%
COc1ccccc1N1CCN(C(=O)Cn2nc3ccc(-c4ccc(C)c(C)c4)nn3c2=O)CC1 | 13.88%
Cc1ccccc1N1CCN(c2nccn3c(=O)n(CC(=O)NCc4cc(F)cc(F)c4)nc23)CC1 | 9.65%
COc1ccc(C(=O)CSc2nnc3c(=O)n(-c4ccccc4)ccn23)cc1OC | -10.93%
Cc1ccc(CNC(=O)c2ccc3nn(CC(=O)Nc4ccc(C(F)(F)F)cc4)c(=O)n3c2)cc1 | -2.47%
CN(Cc1ccccc1)C(=O)CSc1nnc2c3cc(-c4ccccc4)nn3ccn12 | 11.08%
Cc1cccc(Oc2nccn3c(=O)n(CC(=O)N4CCN(c5ccc(F)cc5)CC4)nc23)c1C | 3.93%
COc1ccc(NC(=O)Cn2nc3nc(Nc4ccc(F)cc4)ccn3c2=O)cc1Cl | 5.78%

Tested on: Escherichia coli
Settings: Concentration 32 ug.mL-1;; ASSAY_TEST Inhibition of Bacterial Growth; detection method Absorption (OD600); MEDIA CAMHB; plate type 384well; NBS; CORNING #3640; time 18 hr

SMILES | Inhibition
Cc1ccc(NC(=O)Cn2nc3c(N4CCOCC4)nc4ccccc4n3c2=O)cc1C | -0.21%
Cc1ccc(C)c(CN(c2ccc(F)c(F)c2)S(=O)(=O)c2cccn3cnnc23)c1 | 0.2%
CCCn1c(=O)c2sccc2n2c(=O)n(Cc3ccc(Cl)cc3)nc12 | -6.17%
Cc1cc2nn(CC(=O)Nc3ccc(F)cc3Cl)c(=O)n2c(Nc2ccc(F)cc2)n1 | -0.12%
Cc1ccc(-c2cc3c4nn(CC(=O)Nc5ccccc5C)c(=O)n4ccn3n2)cc1C | 2.13%
Cc1ccc(-c2cc3c4nnc(SCC(=O)Nc5ccccc5Br)n4ccn3n2)cc1 | -3.11%
Cn1c(=O)c2ccc(C(=O)NC3CCCCC3)cc2n2c(=O)n(CC#N)nc12 | 1.2%
Cc1ccc(Sc2nccn3c(=O)n(CC(=O)Nc4ccccc4Br)nc23)c(C)c1 | -13.84%
O=C(CCc1nnc2c(N3CCCCC3)nc3ccccc3n12)NCc1ccc(Br)cc1 | -5.93%
Cc1ccc(NC(=O)CSc2nnc3n(CC4CCCO4)c(=O)c4sccc4n23)cc1F (stereo not drawn) | -6.16%
O=c1c2sccc2n2c(=O)n(Cc3ccccc3Cl)nc2n1CCc1ccccc1 | 0.77%
COc1cccc(NC(=O)Cn2nc3c4cc(-c5ccc(Cl)cc5)nn4ccn3c2=O)c1 | 3.44%
O=c1c2nnc(SCc3ccccc3F)n2ccn1-c1ccc(F)cc1 | -3.23%
COc1cccc(CN(c2ccccc2)S(=O)(=O)c2ccc3nncn3c2)c1 | -8.56%
Cc1cccc(NC(=O)Cn2nc3c(SCc4ccc(Cl)cc4)nccn3c2=O)c1C | -3.65%
Cc1cc2nn(CC(=O)Nc3ccc4c(c3)OCCO4)c(=O)n2c(Nc2ccccc2C)n1 | -1.19%
O=C(CSc1nnc2c(=O)n(-c3ccccc3)ccn12)NCc1ccc(Cl)cc1 | -0.23%
Cc1cccc(C)c1NC(=O)Cn1nc2c3cc(-c4ccc(Cl)cc4)nn3ccn2c1=O | -1.58%
CCc1ccccc1NC(=O)Cn1nc2cc(C)nc(Nc3ccc(F)cc3)n2c1=O | -2.85%
CCC(C)NC(=O)Cn1nc2n(CC(C)C)c(=O)c3ccc(C(=O)NC4CCCCC4)cc3n2c1=O (stereo not drawn) | -3.14%

SMILES | Inhibition
COc1ccc(-c2cc3c4nn(CC(=O)Nc5ccccc5Cl)c(=O)n4ccn3n2)cc1 | -5.57%
CCc1ccc(N(Cc2ccc(OC)cc2)S(=O)(=O)c2cccn3c(C)nnc23)cc1 | -2.97%
Cc1ccc(-c2ccc3nn(CC(=O)Nc4ccc(Br)cc4)c(=O)n3n2)cc1C | -2.09%
Cc1cccc(C)c1NC(=O)CSc1nnc2c3cc(-c4ccc(F)cc4)nn3ccn12 | -12.65%
COc1ccc(CNC(=O)Cn2nc3c(Sc4ccc(C)cc4C)nccn3c2=O)cc1 | -1.79%
CCCCOc1ccc(-c2cc3c4nnc(SCC(=O)Nc5ccc(OC)cc5)n4ccn3n2)cc1 | -9.08%
O=C(Cn1nc2c(Sc3cccc(F)c3)nccn2c1=O)Nc1ccc(F)c(Cl)c1 | -15.42%
COc1ccc(NC(=O)Cn2nc3c(Sc4ccccc4)nccn3c2=O)c(OC)c1 | -9.08%
Cc1ccccc1Oc1nc2ccccc2n2c(=O)n(CC(=O)NCc3ccc4c(c3)OCO4)nc12 | 0.04%
Cc1ccc(NC(=O)Cn2nc3ccc(SCc4ccc(Cl)cc4)nn3c2=O)cc1C | -6.92%
COc1cccc(NC(=O)Cn2nc3c(Oc4cccc(OC)c4)nccn3c2=O)c1 | 2.27%
COc1cccc(-n2ccn3c(SCC(=O)N4CCN(c5ccccc5F)CC4)nnc3c2=O)c1 | -5.42%
COc1ccccc1N1CCN(C(=O)Cn2nc3ccc(-c4ccc(C)c(C)c4)nn3c2=O)CC1 | -0.61%
Cc1ccccc1N1CCN(c2nccn3c(=O)n(CC(=O)NCc4cc(F)cc(F)c4)nc23)CC1 | -0.75%
COc1ccc(C(=O)CSc2nnc3c(=O)n(-c4ccccc4)ccn23)cc1OC | -14.26%
Cc1ccc(CNC(=O)c2ccc3nn(CC(=O)Nc4ccc(C(F)(F)F)cc4)c(=O)n3c2)cc1 | -0.22%
CN(Cc1ccccc1)C(=O)CSc1nnc2c3cc(-c4ccccc4)nn3ccn12 | -11.2%
Cc1cccc(Oc2nccn3c(=O)n(CC(=O)N4CCN(c5ccc(F)cc5)CC4)nc23)c1C | -6.71%
COc1ccc(NC(=O)Cn2nc3nc(Nc4ccc(F)cc4)ccn3c2=O)cc1Cl | -9.75%
